A word on the inhibition: it is the drop in the measured response relative to a control, in per cent.

In all, about 360,000 compounds went through this assay and about 420 (0.12%) were called active. Cut-off read from the data, not from the text of the source: active = inhibition above about 30%; inconclusive = no clear call, values can overlap the other calls; inactive = below that. The list comes from a sample in which actives are over-represented; it also holds similar structures and randomly drawn compounds.

The assay deals with Lethal factor (Bacillus anthracis) (UniProt P15917). The experiment in a line: Bacillus anthracis LF protease inhibitors, primary screen, biochemical, multiplex microsphere, MLPCN library (AID 588501). Note: plate controls were buffer without enzyme for full effect and enzyme alone for no effect. As to conditions: multiplex microsphere protease cleavage assay, at 10 µM, stronger effect = higher value.
Lethal factor (Bacillus anthracis), sequence (P15917 whole entry, looked up): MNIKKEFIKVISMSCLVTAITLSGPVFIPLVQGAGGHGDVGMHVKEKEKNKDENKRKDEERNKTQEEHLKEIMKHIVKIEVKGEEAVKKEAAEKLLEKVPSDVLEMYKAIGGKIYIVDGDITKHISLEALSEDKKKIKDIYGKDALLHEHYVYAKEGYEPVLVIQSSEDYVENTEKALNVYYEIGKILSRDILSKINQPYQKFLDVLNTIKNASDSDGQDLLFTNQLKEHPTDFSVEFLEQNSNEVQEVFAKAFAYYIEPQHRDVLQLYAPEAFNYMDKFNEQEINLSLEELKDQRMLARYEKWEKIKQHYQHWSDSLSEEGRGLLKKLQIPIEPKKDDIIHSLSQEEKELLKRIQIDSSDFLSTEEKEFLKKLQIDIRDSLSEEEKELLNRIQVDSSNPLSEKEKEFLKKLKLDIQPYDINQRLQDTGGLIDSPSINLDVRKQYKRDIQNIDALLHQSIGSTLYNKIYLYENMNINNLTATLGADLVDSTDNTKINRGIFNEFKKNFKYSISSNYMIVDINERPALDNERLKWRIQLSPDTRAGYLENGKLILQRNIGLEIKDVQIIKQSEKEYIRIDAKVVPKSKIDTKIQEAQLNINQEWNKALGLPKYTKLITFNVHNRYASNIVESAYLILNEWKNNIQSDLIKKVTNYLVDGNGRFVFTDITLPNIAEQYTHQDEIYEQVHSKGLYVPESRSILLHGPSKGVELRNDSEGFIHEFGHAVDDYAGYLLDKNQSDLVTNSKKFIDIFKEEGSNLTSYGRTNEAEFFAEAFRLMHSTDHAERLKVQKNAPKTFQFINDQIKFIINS
`CCC(=O)N1Cc2cc(C(=O)NCc3cccc(F)c3)nc(-c3cccc(C4=CCCC4)c3)c2[C@H]1CCO`: the inhibition was -8.3% (inactive). The figure for `Cc1ccc(CSCC2Nc3ccc(C(=O)N4CCN(c5ccc(F)cc5)CC4)cc3NC2=O)cc1` (stereo not given) is -0.9% (inactive); for `Fc1ccccc1OCCCCn1cncn1` it is 7.4% (inactive); for `O=C(/C=C(O)/C=C/c1ccc(O)cc1)/C=C/c1ccc(O)cc1` it is 31.4% (active). Regarding `O=C(Nc1cccc(F)c1)[C@@H]1CCCN1`, the inhibition is 41.3% (active). The figure for `O=S(N1CCCCCC1)C12CC3CC(CC(C3)C1)C2` (stereo not given) is -5.3% (inactive); for `CCOC(=O)[C@H]1[C@H]2COc3ccc(C)cc3[C@@H]2N2C(=O)CN(Cc3ccc(F)cc3)C(=O)[C@@]12C` it is -3.6% (inactive); for `COc1ccc2[nH]c(=O)c(C3c4cc(OC)c(OC)cc4CCN3C(=O)c3ccco3)cc2c1` (stereo not given) it is -1.5% (inactive). On to `CC(=O)Nc1ccc(Oc2ccc3c(c2)C(=O)NC3=O)cc1`, for which the inhibition is 30.3% (active). On to `Nc1cccc(-c2cncc(N3CCN(Cc4ccccn4)CC3)n2)c1`, for which the inhibition was -2.8% (inactive). On to `Cc1cc(C)cc(OCc2nnc(SCC(=O)OC3CCCCC3)o2)c1`, for which the inhibition was -14.4% (inactive).

Consider `COc1cc(NC(=O)CSc2nnc3ccc(-c4ccncc4)nn23)cc(OC)c1`, for which the inhibition was -3.6% (inactive). In the case of `COCCn1c(N)c(NCc2ccccc2)c(=O)[nH]c1=O` it was -3.2% (inactive); in that of `COc1ccc(NC(=O)c2cn(CCC#N)nc2-c2ccc([N+](=O)[O-])cc2)cc1`, -4.4% (inactive). In the case of `O=C(NC1CCCC1)C(c1ccco1)N(C(=O)c1ccco1)c1ccc(F)cc1` (stereo not given) it was -0.3% (inactive); in that of `COc1ccccc1NC(=S)N1CCC(NC(=O)C23CC4CC(CC(C4)C2)C3)CC1`, -7.9% (inactive); in that of `CCOc1cc(/C=C(/C#N)c2ccc(Cl)cc2)cc(Cl)c1OCC(=O)O`, 2.5% (inactive). In the case of `COCCNC(=O)C(c1ccc(O)cc1)N(C(=O)CCC(=O)Nc1nccs1)c1ccc(C)cc1` (stereo not given) it was -7% (inactive); in that of `O=C(COc1ccc(Cl)cc1)NCc1nnc(SCC(=O)NCC2CCCO2)o1` (stereo not given), -1% (inactive).

For `Cc1cc(Br)ccc1NC(=O)CN(C)C(=O)CN1C(=O)NC2(CCCC2)C1=O`, the inhibition was 1.3% (inactive).

With `CC1(c2ccc(Cl)cc2)NC(=O)N(CC(=O)c2ccc3c(c2)OCO3)C1=O` (stereo not given), the inhibition is -2.8% (inactive).

In the case of `O=C(NNC1=NCCC1)c1cccc(S(=O)(=O)N2CCCCC2)c1`, the inhibition was -3.2% (inactive).

Take `Cc1cc2nc(SCCN3CCOCC3)[nH]c2cc1C`: the inhibition is 7.8% (inactive). The figure for `Brc1ccc2ncnc(NCc3cccnc3)c2c1` is 42.4% (active); for `COc1cc(/C=C2\SC(=O)NC2=O)ccc1OCc1ccc(Cl)nc1` it is 0.2% (inactive); for `COc1cc2c(cc1OC)C(/C=C/c1ccco1)=NCC2` it is -4.6% (inactive).

On to `NC1=NC(=O)C(Cc2cccc(Cl)c2Cl)S1` (stereo not given), for which the inhibition is -6.2% (inactive). The figure for `O=S(=O)(c1cccc(S(=O)(=O)N2CCC(n3nnc4ccccc43)CC2)c1)N1CCCCC1` is 4.7% (inactive). With `O=C(Nc1cccc(F)c1)NC1CCCc2ccccc21` (stereo not given), the inhibition was 0.6% (inactive). In the case of `COc1cc(S(=O)(=O)N2CCN=C2c2ccccc2)ccc1Cl` it was -0.6% (inactive). On to `COc1ccc(C2=NS(=O)(=O)N(C)C(C(=O)N3CCCCC3)=C2)cc1`, for which the inhibition was -0.5% (inactive). The figure for `Cc1cccc(N2CCN(C(=O)CCS(=O)(=O)c3ccc4c(c3)NC(=O)C(C)S4)CC2)c1C` (stereo not given) is -3% (inactive); for `O=C1N[C@@H](Cc2ccccc2)C(=O)N2[C@H]1C[C@]1(Br)c3ccccc3N(S(=O)(=O)c3ccccc3)[C@H]21` it is -0.3% (inactive). In the case of `N#CC(Cc1cc2ccccc2n1S(=O)(=O)c1ccccc1)OCc1ccccc1` (stereo not given) it was -10.4% (inactive); in that of `Cc1cc(S(=O)(=O)NC2CCCC2)ccc1-n1cnnn1`, 35.6% (active). In the case of `Cc1c(Cl)c([N+](=O)[O-])nn1CC(=O)NCC1CCCO1` (stereo not given) it was -2.9% (inactive); in that of `COc1ccc([C@H]2CC(=O)C[C@@H](CCn3cc(CC4CCCC4)nn3)O2)cc1`, -2.3% (inactive); in that of `O=C(CC(c1ccccc1)c1cc(Cl)ccc1O)NCCN1CCOCC1` (stereo not given), -5.6% (inactive). As for `CCN(Cc1ccccc1)C(=O)CCS(=O)(=O)c1ccc2c(c1)oc(=O)n2C`, the inhibition was 0.5% (inactive). For `CCn1c(CSc2nncn2-c2ccc(OC)cc2)nc2cc(S(=O)(=O)N(C)C)ccc21`, the inhibition is -15% (inactive). In the case of `COc1c(C(=O)N2CCCC2)ccc2ccccc12` it was 2.3% (inactive); in that of `O=[N+]([O-])c1ccc(NC(=S)N2CCN(c3ccccn3)CC2)cc1`, 1.1% (inactive). Consider `COc1ccccc1CNC(=O)c1cc(-c2cc(F)ccc2OC)n[nH]1`, for which the inhibition is -4.6% (inactive). In the case of `O=C(N/C(=C\c1ccc([N+](=O)[O-])cc1)C(=O)N1CCCCC1)c1ccco1` it was 14.4% (inactive). The figure for `COC(=O)Cc1ccc(N(Cc2ccccc2F)S(=O)(=O)c2ccc(Br)cc2)cc1` is -0.1% (inactive). As for `CC(C)OCCCNC(=O)c1ccc(C2SCC(=O)N2Cc2ccco2)cc1` (stereo not given), the inhibition was 0.6% (inactive). In the case of `COc1cc2c(cc1OC)C(C)N(S(=O)(=O)c1cnc(Cl)c(Cl)c1)CC2` (stereo not given) it was 3.2% (inactive); in that of `CC(C)(C)c1ccc(C(=O)N2CCN(CCNC(=O)C(=O)Nc3ccc(F)cc3)CC2)cc1`, -3.8% (inactive). The figure for `CCCCC(NS(=O)(=O)c1ccc(C)cc1)C(=O)Oc1ccc2c3c(c(=O)oc2c1)CCC3` (stereo not given) is -6.2% (inactive). `O=C(COc1ccc(S(=O)(=O)N2CCCC2)cc1[N+](=O)[O-])N1CCCCC1`: the inhibition was -2.5% (inactive). For `COCCNc1ncnc2c1nc1n2CCCC1`, the inhibition is 0.3% (inactive).

On to `Cc1ccc(-c2csc(N3CCN(c4cc5c(cc4Cl)nc(-c4ccncc4)n5CCOCCO)CC3)n2)cc1`, for which the inhibition was -0.9% (inactive). The figure for `Oc1ccccc1N1CCN(C(=S)NCc2ccccc2)CC1` is -2.2% (inactive). On to `OC(c1ccc(Cl)cc1)C(CN1CCOCC1)c1ccccc1` (stereo not given), for which the inhibition was 40.7% (active). In the case of `CCCC(NC(=O)c1ccccc1)c1nc2ccccc2n1Cc1ccc(C(=O)OC)o1` (stereo not given) it was -3.6% (inactive); in that of `CCCn1nnnc1NC(=O)COc1ccc(Cl)cc1C`, -6.9% (inactive).

Consider `Cc1cc(NCc2cccnc2)no1`, for which the inhibition is 4.1% (inactive). The figure for `CCC(C)(C(=O)Nc1ccccc1C)N(C(=O)CNC(C)=O)c1ccc(C)cc1` (stereo not given) is 0.5% (inactive); for `OC(c1ccccc1)C(CN1CCOCC1)c1ccccc1` (stereo not given) it is -9.8% (inactive); for `COc1ccccc1C(=O)Nc1ccnn1C1CCN(C(=O)C(C)(C)C)CC1` it is -1.9% (inactive). Regarding `CC(O)CN(Cc1ccc(Cl)cc1)CC(C)O` (stereo not given), the inhibition is 0.1% (inactive). As for `O=C(CN1CCN(c2ccccc2O)CC1)NC(=O)NCc1ccccc1`, the inhibition is 50.8% (active). The figure for `C=CCNC(=O)/C=C/c1ccc(C(C)C)cc1` is -1.4% (inactive).

On to `COc1ccc(N(CC(=O)NCCSCc2cccc(Cl)c2)S(C)(=O)=O)cc1`, for which the inhibition is 34.3% (active). The figure for `NS(=O)(=O)c1ccc(CCNC(=O)c2ccc(Cl)c(S(=O)(=O)N3CCCCCC3)c2)cc1` is -0.9% (inactive); for `CCOC1=C2[C@H]([C@H]3C(=O)N(c4ccccc4)C(=O)[C@H]3C1)[C@@H](c1ccccc1)N(S(=O)(=O)c1ccc(C)cc1)[C@H]2c1ccccc1` it is 4.4% (inactive); for `CC1CCN(CC(=O)Nc2nccs2)CC1` it is -13.6% (inactive). In the case of `CC(C)C[C@@H]1Cc2[nH][nH]c(=O)c2[C@H](CCc2ccccc2)O1` it was -14.1% (inactive). The figure for `Cc1cccc(C)c1-n1nnnc1C(CCc1ccccc1)N1CCN(C/C=C/c2ccccc2)CC1` (stereo not given) is -0.9% (inactive); for `COc1ccc(CCNC(=O)CN(c2ccccc2)S(C)(=O)=O)cc1` it is 3.6% (inactive); for `COC(=O)CSc1ncnc2c1cnn2-c1ccc(C)cc1C` it is -4.4% (inactive). As for `CC(=O)OCCN(CCCn1c(-c2ccncc2)nc2ccccc21)c1nc(-c2ccc(C)cc2)cs1`, the inhibition was 41.1% (active). In the case of `CCOC(=O)C1CCCN(S(=O)(=O)c2ccc(-n3cnnn3)c(C)c2)C1` (stereo not given) it was 2.9% (inactive); in that of `O=C(O)C1CCCN(CCC=C(c2ccccc2)c2ccccc2)C1` (stereo not given), -6.7% (inactive).

Consider `CC(C)n1c(SCC(=O)Nc2ccccc2N2CCCCC2)nc2c1c(=O)n(C)c(=O)n2C`, for which the inhibition is 0% (inactive). As for `CCc1ccccc1NC(=S)Nc1cc(OC)c(NC(=O)C(C)C)cc1OC`, the inhibition was 5.6% (inactive). In the case of `Cc1ccc(OCC(=O)N2CCN(C(=O)c3cccnc3)CC2)cc1` it was -7.8% (inactive); in that of `CN1C(=O)/C(=C\c2ccc(-c3ccccc3)o2)SC1=S`, 30.1% (active). The figure for `Cc1cc(C)c(NC(=O)CN2CCCCCC2)c(C)c1` is -3.3% (inactive). The figure for `CCc1nn(CCCC(=O)Nc2ccc(C)c(C)c2)c(=O)c2cc3occc3n12` is -0.7% (inactive). With `O=C(CNC(=O)c1ccccc1F)c1ccc(Br)cc1`, the inhibition is 0.4% (inactive). The figure for `COc1cc(Cl)ccc1OCc1cc(C(=O)N2CC[C@@H]3CCCC[C@H]3C2)no1` is 0.9% (inactive). Regarding `CCCCN1CC(COc2ccccc2)Oc2cccc(F)c2S1(=O)=O` (stereo not given), the inhibition was -2.2% (inactive). The figure for `CN1CCc2nc(SC(C(=O)O)c3ccccc3)c(C#N)c(-c3cccs3)c2C1` (stereo not given) is -13.7% (inactive); for `CN1/C(=c2/s/c(=C3/C(=O)N(c4ccccc4)NC3=Nc3ccccc3)n(C)c2=O)C(C)(C)c2ccccc21` it is -14.6% (inactive). Turning to `Cc1c(Br)ccc(NC(=O)COc2ccccc2C(N)=O)c1C`, the inhibition is 0.9% (inactive).

As for `CS(=O)(=O)N(CC(=O)N1CCOCC1)c1cccc(Cl)c1Cl`, the inhibition was -5.7% (inactive).

On to `O=[N+]([O-])c1ccc(C(S(=O)(=O)Cc2ccccc2)S(=O)(=O)Cc2ccccc2)cc1`, for which the inhibition was -1.4% (inactive).

As to `OCC[C@H]1C[C@@H](O)[C@H](O)[C@@]2(OCCc3ccccc32)O1`, the inhibition is 3.4% (inactive). For `CCC(=O)Nc1cccc(NC(=O)CSc2nnnn2C2CCCC2)c1`, the inhibition is 3.1% (inactive).
